Reference: PubChem BioAssay (NCATS)
Where “and” joins values, the source holds several entries; their conditions need not be identical. Equal values may be shown once. Inconclusive results are not listed. Entries that show only a call come without a potency. Calls of active or inactive are those of the source. Calls come from the whole dose curve; as a rule, active = well fitted curve in the direction sought with a large enough effect; inconclusive = small, poorly fitted or top-dose-only effect, or another doubt; inactive = no such curve, though single readings can be large; an effect the other way counts as inactive or inconclusive.

Columns and labels:
[1] = biological target: N-terminal Xaa-Pro-Lys N-methyltransferase 1 (Homo sapiens) (UniProt Q9BV86); test: qHTS Assay for Inhibitors of N-terminal methyltransferase 1 (NTMT1): LOPAC validation of the NTMT1 SAHH-coupled ThioGlo3 Assay (AID 1347143); details: recombinant NTMT1, SAHH-coupled ThioGlo3 fluorescence; series mostly up to 114 µM;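 note: SAH from peptide methylation measured as thiol fluorescence via SAHH coupling and ThioGlo3; nearly all actives have a fitted effect of over 70% in size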; note: potency is the fitted concentration of half-maximal effect
Chain of N-terminal Xaa-Pro-Lys N-methyltransferase 1 (Homo sapiens) (Q9BV86 whole entry, looked up): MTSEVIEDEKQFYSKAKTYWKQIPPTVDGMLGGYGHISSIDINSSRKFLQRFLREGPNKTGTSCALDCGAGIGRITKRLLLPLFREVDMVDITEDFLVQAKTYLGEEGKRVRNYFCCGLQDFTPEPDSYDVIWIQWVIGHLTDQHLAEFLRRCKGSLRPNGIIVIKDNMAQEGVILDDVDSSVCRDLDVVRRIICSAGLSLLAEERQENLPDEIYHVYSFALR
Method in brief: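 NTMT1 125nM + cpds (various conc.), 1 min RT; add SAM 100uM/SAHH 10uM/ThioGlo3 15uM (addition mix). SAHH-coupled thiol detection, Ex340/Em450, t0 and 30 min RT; signal normalized to background. LOPAC 1280-cpd pilot.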

[2] = test system: Zika virus NS2B-NS3 protease (unlinked); test: Optimization of GU AMC qHTS for Zika virus inhibitors: Unlinked NS2B-NS3 protease assay (AID 1347151); details: recombinant ZIKV NS2B-NS3 protease, fluorogenic AMC substrate; series mostly up to 52.5 µM; note: nearly all actives have a fitted effect of over 80% in size; note: potency is the fitted concentration of half-maximal effect
Method in brief: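 In this qHTS, compounds acted on 25 nM unlinked Zika NS2B–NS3 in pH 8.0 Tris/Tween buffer. Cleavage of an AMC peptide ran 15 min at room temperature, to about 20% conversion.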

[3] = test system: Zika virus NS2B-NS3 protease; test: Primary screen GU AMC qHTS for Zika virus inhibitors (AID 1347154); details: Zika NS2B-NS3 unlinked protease, AMC fluorogenic substrate; series mostly up to 54.1 µM; note: nearly all actives have a fitted effect of over 70% in size
Method in brief: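 Fluorogenic AMC-substrate cleavage by noncovalent NS2B-NS3 protease complex (25 nM, pH 8.0 Tris buffer with Tween 20) followed for 15 minutes at room temperature (~20% conversion). Percent inhibition from ex340/em450 signal change, fitted by 4-parameter Hill equation.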

[4] = test system: Zika virus NS2B-NS3 protease (linked construct); test: Primary screen NINDS Rhodamine qHTS for Zika virus inhibitors (AID 1347160); details: purified NS2B-NS3 protease, Rhodamine110 substrate fluorescence; series mostly up to 57.1 µM; note: nearly all actives have a fitted effect of over 55% in size
Method in brief: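 Each compound, titrated, sat 15 min with 25 nM linked protease before 1.5 microM Rhodamine110 substrate went in. Fluorescence gain over the next 15 min, in pH 8.0 Tris with Tween 20, gave Hill-fitted curves.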

[5] = Confirmatory screen GU Rhodamine qHTS for Zika virus inhibitors qHTS (AID 1347157); details: purified enzyme assay, Rhodamine110 substrate fluorescence, 15 min; note: potency is the fitted concentration of half-maximal effect; nearly all actives have a fitted effect of over 70% in size
Method in brief: (§1)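 In dose–response format, inhibition of unlinked protease (25 nM) was measured with 1.5 microM bis-peptide Rhodamine110 substrate. Aprotinin served as the intraplate control.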

[6] = ZIKV-mCherry secondary qHTS for Zika virus inhibitors (AID 1347158); details: Vero cells, ZIKV-mCherry infection imaging, 48-72 h; series mostly up to 49.2 µM; note: top concentration of the series differs between compounds
Method in brief: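 This orthogonal imaging screen measured ZIKV-mCherry infection of Vero cells exposed to compound, MOI 1, 48-72 h. Percent infection came from segmented nuclei scored mCherry-positive above 3 SD of negative controls.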

[7] = Confirmatory screen NINDS Rhodamine qHTS for Zika virus inhibitors (AID 1347161); details: purified enzyme assay, Rhodamine110 substrate fluorescence, 15 min; series mostly up to 114 µM; note: potency is the fitted concentration of half-maximal effect; nearly all actives have a fitted effect of over 60% in size
Method in brief: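 qHTS dose-response: 25 nM linked protease, pH 8.0 Tris/Tween buffer, cpd titration, 15 min RT preinc, 1.5 microM Rhod110 peptide, 15 min reaction (~15% conversion), Ex480/Em540; 4-parameter Hill fit.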

[8] = test system: Zika virus NS2B-NS3 protease (linked); test: 384 well plate NINDS AMC confirmatory qHTS for Zika virus inhibitors (AID 1347163); details: Recombinant NS2B-NS3 protease, Ac-VKTGKR-AMC fluorescence; note: potency is the fitted concentration of half-maximal effect; nearly all actives have a fitted effect of over 50% in size
Method in brief: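 Enzyme (5, 30 or 60 nM final) first met test compounds for ~15 min. The AMC-tagged peptide Ac-VKTGKR-AMC followed at 30 microM. Fluorescence was then recorded at 25 min and scaled against no-enzyme and no-inhibitor wells.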

[9] = test system: Zika virus NS2B-NS3 protease (unlinked complex); test: Primary screen GU Rhodamine qHTS for Zika virus inhibitors: Unlinked NS2B-NS3 protease assay (AID 1347159); details: Recombinant ZIKV NS2B-NS3 protease, Rhodamine110 substrate fluorescence; series mostly up to 107 µM; note: nearly all actives have a fitted effect of over 60% in size
Method in brief: as §1

CCCN(CC1CC1)c1nc(C)nc(Nc2c(Cl)cc(Cl)cc2Cl)c1Cl
Potency [1]: inactive | Potency [2]: inactive | Potency [3]: inactive

Oc1ccc(C2CNCc3sccc32)cc1O (centres undefined)
Potency [1]: 35.5 µM (active) | Potency [2]: inactive

CN1CC(=O)N/C1=N/C(=O)Nc1cccc(Cl)c1
Potency [1]: inactive | Potency [2]: inactive | Potency [3]: inactive

CC(C)NCC(O)COc1cccc2ccccc12 (centres undefined)
Potency [1]: inactive | Potency [3]: inactive

NS(=O)(=O)c1ccc(-n2nc(C(F)(F)F)cc2-c2ccc(Cl)cc2)cc1
Potency [1]: inactive | Potency [2]: inactive | Potency [4]: inactive

O=C(Nc1cccc(C(=O)Nc2ccc(S(=O)(=O)O)c3cc(S(=O)(=O)O)cc(S(=O)(=O)O)c23)c1)Nc1cccc(C(=O)Nc2ccc(S(=O)(=O)O)c3cc(S(=O)(=O)O)cc(S(=O)(=O)O)c23)c1
Potency [1]: inactive | Potency [3]: inactive | Potency [5]: 2.82 µM (active) and 1.41 µM (active) | outcome [6]: inactive | Potency [7]: 2 µM (active) and 1.26 µM (active) | Potency [8]: 22.4 µM (active)

O=C(Nc1ccc2[nH]ncc2c1)C1CCC1
Potency [1]: inactive | Potency [2]: inactive | Potency [9]: inactive | Potency [4]: inactive

CCNc1nc2c(ncn2[C@H]2C[C@H](O)[C@@H](CO)O2)c(=O)[nH]1
Potency [1]: inactive | Potency [2]: inactive | Potency [9]: inactive | Potency [4]: inactive

N[C@H](CCCP(=O)(O)O)C(=O)O
Potency [1]: inactive | Potency [2]: inactive | Potency [3]: inactive

O=C(Nc1ccncc1)c1cc([N+](=O)[O-])ccc1Cl
Potency [1]: inactive | Potency [2]: inactive | Potency [3]: inactive

NS(=O)(=O)C#Cc1ccccc1
Potency [1]: inactive | Potency [2]: inactive | Potency [3]: inactive

CCCCCCCC/C=C\CCCCCCCC(=O)NCCO
Potency [1]: inactive | Potency [2]: inactive | Potency [3]: inactive

OC[C@H]1O[C@@H](n2cnc3c(NC4CCCCC4)ncnc32)[C@H](O)[C@@H]1O
Potency [1]: inactive | Potency [2]: inactive | Potency [3]: inactive

O=C(Nc1ccc2c(c1)CCN(Cc1ncn[nH]1)C2)c1ccccc1-c1ccc(C(F)(F)F)cc1
Potency [1]: inactive | Potency [2]: inactive | Potency [9]: inactive | Potency [4]: inactive

COC(=O)c1c(C)[nH]c(C)c1C(=O)c1ccccc1Cc1ccccc1
Potency [1]: inactive | Potency [2]: inactive | Potency [3]: inactive

CCN(CC)CCCCNc1ncc2cc(-c3c(Cl)cccc3Cl)c(NC(=O)NC(C)(C)C)nc2n1
Potency [1]: 44.7 µM (active) | Potency [2]: 2.99 µM (active) | Potency [9]: inactive | Potency [4]: inactive

CN1[C@@H](CC(=O)c2ccccc2)CCC[C@H]1C[C@H](O)c1ccccc1
Potency [1]: inactive | Potency [2]: inactive | Potency [3]: inactive

CCCCCCCCc1ccc(-c2ccc(C(=O)O)cc2)cc1
Potency [1]: 50.1 µM (active) | Potency [2]: 11.9 µM (active) | Potency [3]: inactive

C[C@@H](CN1CCC(Cc2ccccc2)CC1)[C@@H](O)c1ccc(O)cc1
Potency [1]: inactive | Potency [2]: inactive | Potency [3]: inactive

COc1cc(SC)ccc1C(=O)N1CCC(Cc2ccccc2)CC1
Potency [1]: inactive | Potency [2]: inactive | Potency [3]: inactive

CN(CCCOc1ccc(Cc2ccccc2)cc1)CCC(=O)O
Potency [1]: inactive | Potency [2]: inactive | Potency [9]: inactive | Potency [4]: inactive

COc1cccc(OC)c1OCCNCC1COc2ccccc2O1 (centres undefined)
Potency [1]: inactive | Potency [2]: inactive | Potency [3]: inactive

NC[C@@H]1O[C@H](C23CC4CC(CC(C4)C2)C3)Cc2c1ccc(O)c2O
Potency [1]: 50.1 µM (active) | Potency [2]: inactive | Potency [3]: inactive

C=CCc1cccc(/C=N/NC(=O)CN2CCN(Cc3ccccc3)CC2)c1O
Potency [1]: inactive | Potency [3]: inactive

CS(=O)(=O)c1ccc(-n2nc(C(F)(F)F)cc2-c2ccc(F)cc2)cc1
Potency [1]: inactive | Potency [2]: inactive | Potency [9]: inactive | Potency [4]: inactive

Cc1ccc(S(=O)(=O)/C=C/C#N)cc1
Potency [1]: 5.62 µM (active) | Potency [2]: inactive | Potency [3]: inactive

CC(C)(C=O)Cc1cc(C(C)(C)C)c(O)c(C(C)(C)C)c1
Potency [1]: inactive | Potency [3]: inactive

O=[N+]([O-])c1ccc2c(c1)S(=O)(=O)C=C2
Potency [1]: 44.7 µM (active) | Potency [2]: inactive | Potency [3]: inactive

O=C1C(SCCO)=C(SCCO)C(=O)c2ccccc21
Potency [1]: inactive | Potency [3]: inactive

O=c1[nH]c2cc(C(F)(F)F)ccc2n1-c1cc(C(F)(F)F)ccc1O
Potency [1]: inactive | Potency [3]: inactive

Cn1cc(C2=C(c3ccc(Cl)cc3Cl)C(=O)NC2=O)c2ccccc21
Potency [1]: inactive | Potency [2]: inactive | Potency [3]: inactive

O=C(O)CNC(=O)C(CS)Cc1ccccc1 (centres undefined)
Potency [1]: inactive | Potency [2]: inactive | Potency [3]: inactive

CC(C)NC[C@H](O)COc1cccc2[nH]ccc12
Potency [1]: inactive | Potency [2]: inactive | Potency [3]: inactive

O=S(=O)(c1cccc2c(I)cccc12)N1CCCNCC1
Potency [1]: 39.8 µM (active) | Potency [2]: inactive | Potency [3]: inactive

N[C@@H](CC(=O)O)C(=O)O
Potency [1]: inactive | Potency [2]: inactive | Potency [3]: inactive

O=C(O)c1cc(=O)c2c(Cl)cc(Cl)cc2[nH]1
Potency [1]: inactive | Potency [2]: inactive | Potency [3]: inactive

CCCCCCCCCCCCCCCC(=O)OC(CC(=O)O)C[N+](C)(C)C (centres undefined)
Potency [1]: inactive | Potency [2]: inactive | Potency [3]: inactive
